The nature of assay [1]: sensitizers of A549 cells to miR-34 induction, primary screen, imaging, A549 dox-inducible miR-34, nuclei and caspase counts (AID 1347080). The conditions noted are these: A549 miR-34 inducible, Hoechst nuclei count, 48 h.
The nature of assay [2]: survival rescue of mitochondrial mutant cells in low glucose, primary screen, MELAS cybrids, Rieske KO mouse fibroblasts, CellTiter-Glo (AID 1508586;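 active = mean z-score across replicates of 1.96 or higher in either the MELAS or the Rieske mutant cell line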;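 also: z relative to plate mean and SD of compound and empty wells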).
Where [3] appears, read: stronger effect = lower value, cell number ratio, induced over uninduced.
Where [4] appears, read: measured here: relative caspase fold change +Dox/-Dox.
Where [5] appears, read: measured here: total cells with miR-34 induction, stronger effect = lower value.
Where [6] appears, read: measured here: total cells without miR-34 induction.
The mark [7] stands for this setting: MELAS cybrid survival, CellTiter-Glo 48 h, stronger effect = higher value.
[8] abbreviates: Rieske KO mouse fibroblast survival, CellTiter-Glo 72 h.

SMILES strings stand for the structures. “And” between values parts separate entries of the source, which are not always exact repeats. Equal entries are not always repeated. The source made the active and inactive calls.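 The calls were made as follows, unless noted: active = compounds whose cell count with miR-34 switched on is under 0.7 times the count with it off; inactive = the rest.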 Where a SMILES comes first, the peptide text is derived from it.
Also: test concentration not given here.

Consider `Cc1ccc(C(=O)N(CCCN)C(c2nc3cc(Cl)ccc3c(=O)n2Cc2ccccc2)C(C)C)cc1` (stereo not drawn), for which the fold change is 0.993 (inactive) in assay [1] (setting [3]) and 0.877 in assay [1] (setting [4]). Moreover, the figures for the cell count in assay [1] (setting [5]) and in assay [1] (setting [6]) were 1340 and 1350, respectively. In addition, the z-score was 0.859 (inactive) in assay [2] (setting [7]) and -0.608 in assay [2] (setting [8]).
`C=CC(C)(O)CCC1[C@@]2(C)CCCC(C)(C)C2CC[C@@]1(C)O` (stereo partly drawn): the fold change in assay [1] (setting [3]) was 0.916 (inactive); in assay [1] (setting [4]), 0.879. Also, the cell count in assay [1] (setting [5]) stood at 8210; in assay [1] (setting [6]) it was 8970. Besides, the z-score in assay [2] (setting [7]) was -0.292 (inactive); in assay [2] (setting [8]), -0.0842.
As to `C[C@]12CCC(O)CC1=CCC1C2CC[C@]2(C)C(n3cnc4ccccc43)=CCC12` (stereo partly drawn), the fold change in assay [1] (setting [3]) is 0.927 (inactive); in assay [1] (setting [4]), 0.715. Further, the cell count in assay [1] (setting [5]) worked out at 7740; in assay [1] (setting [6]), 8340. Further, the values for the z-score in assay [2] (setting [7]) and in assay [2] (setting [8]) were -0.32 (inactive) and -0.165, respectively.
For the molecule `CC(OC1OCCN(Cc2n[nH]c(=O)[nH]2)C1c1ccc(F)cc1)c1cc(C(F)(F)F)cc(C(F)(F)F)c1` (stereo not drawn), the fold change in assay [1] (setting [3]) is 0.911 (inactive); in assay [1] (setting [4]) it was 3.19. Besides, the cell count in assay [1] (setting [5]) was found to be 7240; in assay [1] (setting [6]), 7950. For the same molecule, the z-score was 1.33 (inactive) in assay [2] (setting [7]) and -2.44 in assay [2] (setting [8]).
`CC1=NN(c2ccc(C(=O)O)cc2)C(=O)C1=Cc1ccc(-c2cc(C)c(C)cc2[N+](=O)[O-])o1`: the fold change in assay [1] (setting [3]) was 0.902 (inactive); in assay [1] (setting [4]), 0.511. For the same molecule, the cell count is 7310 in assay [1] (setting [5]) and 8100 in assay [1] (setting [6]). The z-score in assay [2] (setting [7]) is -0.321 (inactive); in assay [2] (setting [8]), 0.107.
Regarding `O=C(O)CCCN1CCC(OC(c2ccc(Cl)cc2)c2ccccn2)CC1` (stereo not drawn), the fold change in assay [1] (setting [3]) was 0.967 (inactive); in assay [1] (setting [4]), 1.77. The cell count was 8100 in assay [1] (setting [5]) and 8370 in assay [1] (setting [6]). Besides, the values for the z-score in assay [2] (setting [7]) and in assay [2] (setting [8]) were 0.387 (inactive) and -0.496, respectively.
In the case of `CCC(NC(=O)C(C)NC)C(=O)N1CC(O)CC1Cc1c(-c2[nH]c3cc(F)ccc3c2CC2CC(O)CN2C(=O)C(CC)NC(=O)C(C)NC)[nH]c2cc(F)ccc12` (stereo not drawn), the figures for the fold change in assay [1] (setting [3]) and in assay [1] (setting [4]) were 0.946 (inactive) and 0.86, respectively. Moreover, the cell count in assay [1] (setting [5]) was 9020; in assay [1] (setting [6]), 9540. For the same molecule, the figures for the z-score in assay [2] (setting [7]) and in assay [2] (setting [8]) were -0.425 (inactive) and -0.265, respectively.
`COC(=O)C(Cc1ccccc1)NC(=O)C(N)CC(=O)O` (stereo not drawn) (H-Asp-Phe-OMe; configuration not given here): the fold change in assay [1] (setting [3]) was 0.938 (inactive); in assay [1] (setting [4]), 0.532. Further, the cell count in assay [1] (setting [5]) amounted to 8220; in assay [1] (setting [6]), 8770. Besides, the z-score in assay [2] (setting [7]) was -0.285 (inactive); in assay [2] (setting [8]), -0.555.
For the molecule `C[C@@]12CCC3=C4CCC(=O)C=C4CC[C@H]3[C@@H]1CC[C@@]2(O)CC#N`, the fold change in assay [1] (setting [3]) was 0.908 (inactive); in assay [1] (setting [4]), 0.868. Besides, the cell count in assay [1] (setting [5]) was 7270; in assay [1] (setting [6]), 8010. In addition, the results for the z-score in assay [2] (setting [7]) and in assay [2] (setting [8]) were -0.385 (inactive) and 0.301, respectively.
For `CN1CCCC1Cc1c[nH]c2ccc(CCS(=O)(=O)c3ccccc3)cc12` (stereo not drawn), the results for the fold change in assay [1] (setting [3]) and in assay [1] (setting [4]) were 0.975 (inactive) and 1.13, respectively. For the same molecule, the cell count turned out to be 9340 in assay [1] (setting [5]) and 9580 in assay [1] (setting [6]). Besides, the z-score in assay [2] (setting [7]) was -0.473 (inactive); in assay [2] (setting [8]), -0.595.
`C=CCc1cccc(C=NNC(=O)CN2CCN(Cc3ccccc3)CC2)c1O`: the fold change in assay [1] (setting [3]) was 0.992 (inactive); in assay [1] (setting [4]), 0.755. Also, the cell count in assay [1] (setting [5]) was found to be 3820; in assay [1] (setting [6]) it was 3850. Also, the z-score is -0.146 (inactive) in assay [2] (setting [7]) and -1.03 in assay [2] (setting [8]).
Regarding `O=NO`, the results for the fold change in assay [1] (setting [3]) and in assay [1] (setting [4]) were 0.914 (inactive) and 1.01, respectively. The values for the cell count in assay [1] (setting [5]) and in assay [1] (setting [6]) were 8730 and 9550, respectively. Also, the z-score in assay [2] (setting [7]) is -0.254 (inactive); in assay [2] (setting [8]), -0.15.
Take `CN1CC(=O)N2C(c3ccc4c(c3)OCO4)c3[nH]c4ccccc4c3C[C@@H]2C1=O` (stereo partly drawn): the fold change in assay [1] (setting [3]) was 0.882 (inactive); in assay [1] (setting [4]), 0.922. In addition, the cell count in assay [1] (setting [5]) stood at 6530; in assay [1] (setting [6]), 7410. Further, the z-score in assay [2] (setting [7]) is -0.417 (inactive); in assay [2] (setting [8]) it was 0.533.
With `CCOc1ccccc1OC(c1ccccc1)[C@H]1CNCCO1` (stereo partly drawn), the fold change was 0.858 (inactive) in assay [1] (setting [3]) and 1.73 in assay [1] (setting [4]). Moreover, the cell count in assay [1] (setting [5]) was determined as 8800; in assay [1] (setting [6]) it was 10300. For the same molecule, the values for the z-score in assay [2] (setting [7]) and in assay [2] (setting [8]) were -0.71 (inactive) and -0.166, respectively.
For the molecule `CC(C)c1c(C(=O)Nc2ccccc2)c(-c2ccccc2)c(-c2ccc(F)cc2)n1CCC(O)CC(O)CC(=O)O` (stereo not drawn), the results for the fold change in assay [1] (setting [3]) and in assay [1] (setting [4]) were 1.21 (inactive) and 0.989, respectively. Besides, the cell count in assay [1] (setting [5]) is 5220; in assay [1] (setting [6]), 4330. The z-score in assay [2] (setting [7]) was 0.917 (inactive); in assay [2] (setting [8]), -1.34.
Turning to `CCCCCCOC(=O)N=C(N)c1ccc(NCc2nc3cc(C(=O)N(CCC(=O)OCC)c4ccccn4)ccc3n2C)cc1`, the fold change in assay [1] (setting [3]) is 0.94 (inactive); in assay [1] (setting [4]) it was 0.85. The cell count in assay [1] (setting [5]) turned out to be 8810; in assay [1] (setting [6]) it was 9380. For the same molecule, the results for the z-score in assay [2] (setting [7]) and in assay [2] (setting [8]) were -0.278 (inactive) and 0.124, respectively.
Consider `CC1COCCN1c1cc(C2(S(C)(=O)=O)CC2)nc(-c2cccc3[nH]ccc23)n1` (stereo not drawn), for which the fold change is 0.703 (inactive) in assay [1] (setting [3]) and 2.27 in assay [1] (setting [4]). Also, the cell count in assay [1] (setting [5]) is 1950; in assay [1] (setting [6]) it was 2770. Further, the z-score in assay [2] (setting [7]) was 2.53 (active); in assay [2] (setting [8]), -0.319.
For `N#CCC(C1CCCC1)n1cc(-c2ncnc3[nH]ccc23)cn1` (stereo not drawn), the fold change in assay [1] (setting [3]) is 1.03 (inactive) and 0.94 (inactive); in assay [1] (setting [4]), 0.563 and 1.09. Besides, the cell count in assay [1] (setting [5]) was 8730 and 7580; in assay [1] (setting [6]) it was 8490 and 8060. Moreover, the z-score in assay [2] (setting [7]) was -0.347 (inactive) and -0.642 (inactive); in assay [2] (setting [8]) it was 0.0258 and -0.766.
In the case of `COC(=O)C1=COC(O)[C@@H]2C(CO)=CC[C@H]12` (stereo partly drawn), the fold change in assay [1] (setting [3]) is 0.899 (inactive); in assay [1] (setting [4]) it was 1. Besides, the cell count was 8660 in assay [1] (setting [5]) and 9630 in assay [1] (setting [6]). Besides, the z-score in assay [2] (setting [7]) is -0.314 (inactive); in assay [2] (setting [8]), -0.656.
For the molecule `O=C(COc1ccc(C(=O)c2ccccc2)cc1)NC1CCN(Cc2ccccc2)CC1`, the fold change in assay [1] (setting [3]) was 0.922 (inactive); in assay [1] (setting [4]), 0.78. For the same molecule, the values for the cell count in assay [1] (setting [5]) and in assay [1] (setting [6]) were 6930 and 7520, respectively. Moreover, the z-score in assay [2] (setting [7]) was -0.391 (inactive); in assay [2] (setting [8]), -0.791.
Regarding `O=C(C=Cc1ccc(O)c(O)c1)OC1C[C@@](O)(C(=O)O)CC(O)C1O` (stereo partly drawn), the fold change in assay [1] (setting [3]) is 0.936 (inactive); in assay [1] (setting [4]) it was 0.802. Also, the cell count in assay [1] (setting [5]) stood at 8020; in assay [1] (setting [6]) it was 8570. The z-score in assay [2] (setting [7]) is -0.38 (inactive); in assay [2] (setting [8]) it was -0.0852.
With `CON=C(C(=O)N[C@@H]1C(=O)N2C(C(=O)O)=C(CSC(=O)c3ccco3)CS[C@H]12)c1csc(N)n1`, the fold change was 0.943 (inactive) in assay [1] (setting [3]) and 1.19 in assay [1] (setting [4]). The cell count in assay [1] (setting [5]) stood at 9660; in assay [1] (setting [6]) it was 10200. The figures for the z-score in assay [2] (setting [7]) and in assay [2] (setting [8]) were -0.295 (inactive) and 0.108, respectively.
On to `COC(=O)NC(C(=O)N1CCCC1c1ncc(-c2ccc(-c3ccc(-c4cnc(C5CCCN5C(=O)C(NC(=O)OC)C(C)C)[nH]4)cc3)cc2)[nH]1)C(C)C` (stereo not drawn), for which the figures for the fold change in assay [1] (setting [3]) and in assay [1] (setting [4]) were 0.912 (inactive) and 0.711, respectively. The figures for the cell count in assay [1] (setting [5]) and in assay [1] (setting [6]) were 6220 and 6830, respectively. Further, the z-score is 1.19 (inactive) in assay [2] (setting [7]) and 0.581 in assay [2] (setting [8]).

The record behind these values is PubChem BioAssay.
